DAX1 inh-1 = DAX1 (NR0B1) inhibitors on StAR promoter, primary screen, cell-based, luminescence, SF-1 (NR5A1), full-length DAX-1 | inhibition, % at 6.8 µM | 1.1% of 370,000 active | HEK293T StAR-luciferase reporter, SF-1/DAX-1 repression relief | AID 652010, 2013;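 active = inhibition above the mean over all tested compounds plus 3 SD, cut at about 3.6% in these data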;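 note: 0% = DAX-1 cells with DMSO and 100% = cells lacking DAX-1 with DMSO; higher inhibition means more luminescence from relief of DAX-1 repression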
ssDAF12 agonist = S. stercoralis DAF-12 nuclear receptor activators, primary screen, cell-based, luminescence, HEK293, GRIP1 co-expression, lit1-tk-luc; Nuclear hormone receptor DAF-12 (Strongyloides stercoralis); HEK293 ssDAF-12/GRIP1 lit1-tk-luc reporter; % of 3 µM dafachronic acid response; AID 652126, 2013; activation, % at 6.8 µM; 1% of 370,000 active;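 active = activation above the mean over all tested compounds plus 3 SD, cut at about 0.9% in these data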;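 note: 0% = DMSO-only wells and 100% = 3 µM delta7-dafachronic acid wells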
AHR act = AHR activators, primary screen, cell-based, luminescence, luciferase reporter, human; 2.5% of 320,000 active; activation, % at 5 µM; AHR-responsive luciferase reporter cells; Aryl hydrocarbon receptor (Homo sapiens), P35869; in the data active = activation above about 47%;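 note: 0% = vehicle wells and 100% = reference agonist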
hcDAF12 agonist = H. contortus DAF-12 nuclear receptor activators, primary screen, cell-based, luminescence, HEK293, lit1-tk-luc reporter; HEK293 hcDAF-12 lit1-tk-luc reporter; 0% DMSO, 100% Δ7-dafachronic acid; AID 652067, 2013; activation, % at 6.8 µM; 1.4% of 370,000 active;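 active = activation above the mean of all tested compounds plus 3 SD, cut at about 5.5% in these data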;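 note: 100% = response to 3 µM Δ7-dafachronic acid high control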
hgDAF12 agonist = H. glycines DAF-12 receptor agonists, primary screen, cell-based, luminescence, HEK293, GAL4 fusion, UAS-luciferase; HEK293 GAL4-hgDAF12 UAS-luciferase reporter, agonist luminescence; normalized to butyrate control; activation, % at 6.8 µM; Nuclear hormone receptor DAF-12 (Heterodera glycines), GAL4 fusion; AID 687014, 2013; 1.8% of 370,000 active;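 active = activation above a cutoff set at the mean of all screened compounds plus 3 SD, cut at about 10% in these data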;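 note: 0% = DMSO wells and 100% = sodium butyrate wells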
DAX1 inh-2 = DAX1 (NR0B1) inhibitors, primary screen, cell-based, HEK293, Gal4-DAX1, luciferase luminescence | inhibition, % at 6.75 µM | HEK293 Gal4-DAX1 luciferase reporter | Nuclear receptor subfamily 0 group B member 1 (Homo sapiens), P51843 | 0.99% of 340,000 active;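 active = inhibition above the mean over all tested compounds plus 3 SD, cut at about 4.2% in these data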;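 note: 0% = DAX1-transfected cells with DMSO and 100% = empty-vector control cells with DMSO; inhibition shows as a rise in luminescence from relieved DAX1 repression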
Target sequence (P51843 207-470 limits assumed): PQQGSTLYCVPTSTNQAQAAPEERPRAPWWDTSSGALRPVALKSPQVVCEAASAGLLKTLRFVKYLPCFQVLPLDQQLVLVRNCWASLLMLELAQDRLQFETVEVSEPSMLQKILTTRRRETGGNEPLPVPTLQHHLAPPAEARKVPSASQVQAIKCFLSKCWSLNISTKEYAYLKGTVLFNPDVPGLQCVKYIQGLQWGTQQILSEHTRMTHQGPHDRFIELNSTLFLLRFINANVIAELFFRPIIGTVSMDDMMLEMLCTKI
* marks the source's active call; other numbers are inactive results; nt = no result shown; ! = not confirmed by another sample. This is a sample that favours compounds with a hit; in the whole collection about 5.7% have one here.

SMILES	DAX1 inh-1	ssDAF12 agonist	AHR act	hcDAF12 agonist	hgDAF12 agonist	DAX1 inh-2
COc1cc([N+](=O)[O-])ccc1NC(=O)NNC(=O)c1sccc1C	-1	-1	6	0	2	1
CC(C)N(C(=O)Cn1cc(S(=O)(=O)CC(=O)NCCc2ccccc2)c2ccccc21)C(C)C	-1	-1	nt	-1	1	4
CC1CCCN(C(=O)CSCC(=O)Nc2nc(-c3cccs3)cs2)C1 (stereo not drawn)	1	0	23	6.4*	3	0
O=C(C1CC(=O)N(c2ccc3c(c2)OCCO3)C1)N1CCN(c2cccc(C(F)(F)F)c2)CC1 (stereo not drawn)	0	-1	1	-1	1	-1
Cn1nnc2cc(C(=O)NC3CC3)ccc21	0	-1	1	1	2	-1
COc1ccc(-c2[nH]c(-c3cccc(OC)c3)nc2SCC(=O)NCc2ccco2)cc1	-3	-1	77*	-3	4	0
O=C(NCCc1c[nH]c2ccccc12)C(=O)NCC1OCCCN1S(=O)(=O)c1cccs1 (stereo not drawn)	-1	2.2*	9	0	-1	0
O=C1CCN(C(=O)CSc2ccc(Cl)cc2)N1	0	-1	4	-1	-1	5.8*
Cc1cc(C)nc(SCC(=O)c2c(N)n(C)c(=O)n(C)c2=O)n1	0	-2	50*	0	1	1
Cc1ccc(NC(=O)CNc2cccc(Br)c2)cc1S(=O)(=O)N1CCOCC1	-2	-2	1	1	-2	0
C/[N+]([O-])=C/c1c(OCc2ccc(Cl)cc2Cl)ccc2ccccc12	0	0	38	6.0*	5	0
N/C(=N\OC(=O)c1cccc(Br)c1)c1ccccc1	2	1.3*	74*	6.1*	10	2
Cc1nc2ccc(NC(=O)CCS(=O)(=O)c3ccccc3)cc2s1	1	0	5	2	9	5.2*
COc1ccc(C(C)(C)C)cc1N1C(=O)[C@@H]2CSCCS(=O)(=O)N2C1=O	-1	0	nt	0	-1	nt
c1ccc2c(c1)Cc1cc3ccccc3nc1-2	2	1.2*	30	17*	15*	3
O=C(CCNc1ccc(F)c(Cl)c1)c1ccco1	0	-2	-1	0	3	1
Cc1ccc(CNC(=O)C2CCN(c3nc(C)cc(C)n3)CC2)cc1	1	-2	-2	-1	1	0
O=C(NCc1ccc(F)cc1)C1(S(=O)(=O)c2ccc(Cl)cc2)CC1	0	-1	1	-4	-2	0
Fc1ccc(NCc2cccnc2)cc1F	0	1.2*	0	4	1	-1
COc1ccc(Cc2c(-c3ccccc3)nc3ccc(Br)cn23)c(C)c1	1	0	nt	1	13*	nt
CC(=O)N1CCN(c2nnc(-c3ccccc3)c3ccccc23)CC1	0	-1	3	0	-1	1
CCN(CC)c1ccc2c(cc1=O)[C@@H](NC)CCc1cc(OC)c(OC)c(OC)c1-2	0	-1	3	-2	-6	-1
O=S(=O)(c1ccc2c(c1)CCN2)N1CCOCC1	-2	0	0	1	-2	0
COc1ccc(Br)cc1C1Nc2ccccc2C(=O)N1NC(=O)c1ccncc1 (stereo not drawn)	-1	0	10	2	-4	0
COc1ccccc1N(C)S(=O)(=O)c1ccc(C(=O)NCC2CCCCC2)cc1	-1	-2	2	-2	-1	-1
SMILES	DAX1 inh-1	ssDAF12 agonist	AHR act	hcDAF12 agonist	hgDAF12 agonist	DAX1 inh-2
CC(C)C1N(C(N)=S)N=CC1(C)C (stereo not drawn)	0	-1	-1	0	0	3
CCOc1[nH]n(-c2ccccc2)c(=O)c1C=NCc1cccnc1	0	-1	59*	-1	-3	-1
COc1ccc(-c2cc(-c3cc(F)ccc3O)[nH]n2)cc1OC	2	0	50*	2	10	2
COc1ccc(N(CC(=O)NCc2ccco2)C(=O)CNS(=O)(=O)c2ccc(Cl)cc2)cc1	0	-1	2	0	1	-2
CCSc1nnc(NC(=O)c2cccc3ccccc23)s1	0	-1	52*	-1	0	0
CC1CC(C)CN(S(=O)(=O)N2CCC(C(=O)NCCC3=CCCCC3)CC2)C1 (stereo not drawn)	0	-1	-2	1	-2	0
CC1(C(=O)Nc2ccc(S(=O)(=O)Nc3ncccn3)cc2)CCCC1	2	1	0	-1	-1	-1
CSc1nc(O)c(C(c2cccc([N+](=O)[O-])c2)c2c(O)nc(SC)[nH]c2=O)c(=O)[nH]1	-1	1	0	6.0*	0	1
N#Cc1nc(COc2cccc(Cl)c2)oc1NCc1ccco1	0	-1	63*	1	3	2
COc1ccccc1C(=O)NC(=O)COC(=O)c1cccc(OC(F)F)c1	0	-1	1	-2	3	1
COc1ccc(O)c(/C=N/NC(=O)CCC(=O)Nc2cccc(C)c2)c1	-1	-1	10	-1	-3	0
O=C(COC(=O)c1ccc(F)cc1F)Nc1cccc(S(=O)(=O)N2CCOCC2)c1	3.6*	-1	nt	-2	2	-1
Cc1ccccc1N=C1NC(=O)/C(=C/c2cccnc2)S1	-1	1.9*	11	4	1	0
Cc1ccc(N(C(=O)CNC(=O)c2ccco2)C(C(=O)NC2CCCC2)c2cccnc2)cc1C (stereo not drawn)	0	-1	3	-1	-1	4.3*
CC(=O)C1=C(c2ccccc2)N(C(C)=O)n2c(C)nnc2S1	-2	-2	51*	-4	-4	0
N#C/C(=C(/O)CCl)c1nc2ccccc2[nH]1	-2	1.0*	23	5	-6	-1
COc1cc(NC(=O)C/C(C)=N/NC(=O)Cc2ccc(Cl)cc2)c(OC)cc1Cl	0	-1	81*	-2	-4	0
Cc1cccc(NC(=O)[C@@H]2CCCN2C2=NS(=O)(=O)c3ccccc32)c1C	-1	-1	1	0	4	4.4*
O=C(CSCc1ccc([N+](=O)[O-])cc1)Nc1ccccc1C(=O)O	1	-1	4	-1	-3	2

Screening results: PubChem BioAssay, The Scripps Research Institute Molecular Screening Center
